Here are results for 40 molecules from PubChem BioAssay (NCATS).

Results filed as inconclusive are left out. Active and inactive are the calls of the source. Calls follow the shape of the dose curve; as a rule, active = well fitted inhibition curve with a large enough effect; inconclusive = small, poorly fitted or top-dose-only effect; inactive = flat fitted curve, though single readings scatter.

Chain of Calcium and integrin-binding protein 1 (Homo sapiens) (Q99828 whole entry, looked up): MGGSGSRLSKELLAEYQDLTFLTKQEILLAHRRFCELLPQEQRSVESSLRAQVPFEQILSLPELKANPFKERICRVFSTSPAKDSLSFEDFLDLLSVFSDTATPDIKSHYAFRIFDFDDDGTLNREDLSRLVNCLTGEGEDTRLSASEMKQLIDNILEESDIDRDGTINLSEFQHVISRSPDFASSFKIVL

This assay concerns the target Calcium and integrin-binding protein 1 (Homo sapiens) (UniProt Q99828). The experiment in a line: Primary qHTS for Identification of Calcium Integrin Binding Protein 1 (CIB1) Competitor (AID 1508620).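 Also: GST tagged CIB1 binding a fluorescein labelled alphaIIb integrin peptide tracer; top concentration of the series differs between compounds.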 As to conditions: CIB1-GST / FITC-alphaIIb peptide fluorescence polarization; series mostly up to 57.7 µM. The source says:
Assay Provider: Ulhas P. Naik, PhD Sidney Kimmel Medical College Thomas Jefferson University, Philadelphia, PA Primary function of platelets is to maintain hemostasis. At the site of vascular injury, platelets adhere to adhesive proteins such as collagen and von Willebrand factor. Adherent platelets are activated and generate soluble platelet agonists such as thrombin, ADP and thromboxane A2. Following exposure of circulating platelets to these agonists, results in platelet shape change, granule secretion and activation of platelet integrin alphaIIb-beta3. Ligand binding to activated integrin alphaIIb-beta3 triggers outside-in signaling, leading to platelet aggregation, stabilization of platelet plug, and clot retraction. Upon atherosclerotic plaque rupture also causes platelet plug formation, which underlies a number of cardiovascular diseases such as myocardial infraction and stroke. A number of anti-platelet drugs such as aspirin, clopidogrel, prasugrel, vorapaxar, and eptifibatide are currently available to prevent the thrombotic complications. However, these anti-platelet agents have several limitations including inherent variability in individual responses, developing resistance, and serious bleeding side effects. For these reasons they are not suitable for long-term protection. Based on the experiences with current anti-platelet drugs, it appears that the most useful therapeutic approach is to intersect the secondary responses such as integrin outside-in signaling or recruitment of platelets by TxA2 and secreted ADP. Compounds, which can largely preserve the primary hemostatic function of platelets but inhibit secondary response will be most desired therapeutic agents for treatment of cardiovascular disease. CIB1 is a calcium integrin binding protein, which specifically interact with the alphaIIb subunit of integrin alphaIIb-beta3. Binding of CIB1 to alphaIIb regulates the outside-in signaling in platelets, which is needed for thrombus stabilization and thrombus growth. […] Therefore, we propose that discovery of a small molecule that can prevent the association of CIB1 and alphaIIb-beta3 will be a potential anti-platelet agent that can block the thrombus formation without undue effect on hemostasis. Reference: [1] Naik MU, Nigam A, Manrai P, et al. CIB1 deficiency results in impaired thrombosis: the potential role of CIB1 in outside-in signaling through integrin alpha IIb beta 3. J Thromb Haemost.
PROTOCOL TABLES SEQUENCE No. (1, 2, 3, etc.); […] (e.g., Cells, Incubation, Reagent, etc.); VALUE and DESCRIPTION. 1; Reagent; 3 uL; Protein or buffer (4/3x) 2; Compound; 46 nL; Control inhibitor / compound library 3; Time; 15 min; Room temperature incubation 4; Reagent; 1 uL; Fluorescent labeled peptide (4x) 5; Time; 1000 rpm; Centrifuge 6; Time; 15 min; Room temperature incubation 7; Detection; Ex 480/ Em 540; ViewLux Fluorescence Read NOTES (numbers refer to sequence above) 1; Protein Mixture: C1B1-GST (final concentrations of 1 uM). […] 3; Room temperature incubation. 4; Fluorescent Labeled Peptide: FITC-aIIb (final concentration of 100 nM). Sequence of alphaIIb peptide: Acetyl-[…]-FITC (purity is 95.83%). 5; Centrifuge 1000 rpm (164 g) for 15 seconds. 6; Room temperature incubation. 7; ViewLux Fluorescent Polization Read: excitation = 480(20) / emission = 540(25) S and P; FITC Dichroic mirror.
Take `CC(=O)Oc1ccccc1C(=O)Nc1ncc([N+](=O)[O-])s1`: the result was inactive.
Consider `N[C@@H](C(=O)N[C@@H]1C(=O)N2C(C(=O)O)=C(Cl)CS[C@H]12)c1ccccc1`, for which the outcome was inactive.
As for `Cc1ccnc2c1NC(=O)c1cccnc1N2C1CC1`, the entry is “inactive”; as for `Oc1c(Cl)cc(Cl)c2cccnc12`, “inactive”.
The value for `CC1=CC(=O)c2ccccc2C1=O` was “inactive”; that for `CC(C)OC(=O)OCOP(=O)(CO[C@H](C)Cn1cnc2c(N)ncnc21)OCOC(=O)OC(C)C` was “inactive”.
As for `CC(=O)CC(c1ccccc1)c1c(O)c2ccccc2oc1=O` (stereo not given), the entry is “inactive”; as for `COc1ccccc1OCC(O)COC(N)=O` (stereo not given), “inactive”.
As to `NC(=O)c1cccc(N)c1`, the outcome was inactive.
The value for `CCOC(=O)[C@H](CCc1ccccc1)N[C@H]1CS[C@H](c2cccs2)CN(CC(=O)O)C1=O` was “inactive”; that for `CCOC(=O)c1ccc(C#Cc2ccc3c(c2)C(C)(C)CCS3)nc1` was “inactive”.
As for `CNC(=O)c1cc(Oc2ccc(NC(=O)Nc3ccc(Cl)c(C(F)(F)F)c3)cc2)ccn1`, the entry is “inactive”; as for `CC[C@H](NC(C)C)[C@H](O)c1ccc(O)c2[nH]c(=O)ccc12`, “inactive”; as for `NS(=O)(=O)c1cc2c(cc1Cl)NC(C(Cl)Cl)NS2(=O)=O` (stereo not given), “inactive”.
The value for `CCCOc1ccc(C(=O)OCCN(CC)CC)cc1N` was “inactive”; that for `Cn1nnc2c(C(N)=O)ncn2c1=O` was “inactive”; that for `NCCCC(O)(P(=O)(O)O)P(=O)(O)O` was “inactive”.
`CCOC(=O)c1ccc(OC(=O)CCCCCN=C(N)N)cc1`: the outcome was inactive.
As to `C[C@@H]1CN(c2c(F)c(N)c3c(=O)c(C(=O)O)cn(C4CC4)c3c2F)C[C@H](C)N1`, the outcome was inactive.
On to `COc1cc2c(Nc3ccc(Br)cc3F)ncnc2cc1OCC1CCN(C)CC1`, for which the result was inactive.
For the molecule `NC(=O)c1ccc2[nH]ccc2c1`, the outcome was inactive.
The value for `COc1cccc(N(C)C(=S)Oc2ccc3c(c2)CCCC3)n1` was “inactive”; that for `COC(c1ccccc1)(c1ccccc1)[C@H](Oc1nc(C)cc(C)n1)C(=O)O` was “inactive”; that for `COCCCOc1cc(C[C@@H](C[C@H](N)[C@@H](O)C[C@H](C(=O)NCC(C)(C)C(N)=O)C(C)C)C(C)C)ccc1OC` was “inactive”.
The value for `S=P(N1CC1)(N1CC1)N1CC1` was “inactive”; that for `CC(N)C12CC3CC(CC(C3)C1)C2` (stereo not given) was “inactive”; that for `CCN(CC)CCn1c(=O)c(Cc2ccc(OC)cc2)nc2ccccc21` was “inactive”.
As for `Cc1noc(NS(=O)(=O)c2ccc(N)cc2)c1C`, the entry is “inactive”.
For `C[C@@H](NCCCc1cccc(C(F)(F)F)c1)c1cccc2ccccc12`, the result was inactive.
The value for `CC(=O)[C@H]1CC[C@H]2[C@@H]3CCC4=CC(=O)CC[C@]4(C)[C@H]3CC[C@]12C` was “inactive”; that for `NC(=O)c1cccnc1` was “inactive”; that for `Nc1nc(=S)c2[nH]cnc2[nH]1` was “inactive”.
The value for `CCN[C@H]1C[C@H](C)S(=O)(=O)c2sc(S(N)(=O)=O)cc21` was “inactive”; that for `CC(C)Cn1cnc2c(N)nc3ccccc3c21` was “inactive”; that for `CC(C)(C#N)c1cc(Cn2cncn2)cc(C(C)(C)C#N)c1` was “inactive”.
The value for `CN(C)CCc1c[nH]c2ccc(CS(=O)(=O)N3CCCC3)cc12` was “inactive”.
As for `CCOC(=O)[C@H](CCc1ccccc1)N[C@H]1CCc2ccccc2N(CC(=O)O)C1=O`, the result was inactive.
With `CC(C(=O)O)c1ccc2c(c1)CC(=O)c1ccccc1S2` (stereo not given), the outcome was inactive.
As for `O=C(O)c1cc(=O)[nH]c(=O)[nH]1`, the entry is “inactive”; as for `Cc1ccc(S(=O)(=O)N[C@@H](Cc2ccccc2)C(=O)CCl)cc1`, “inactive”.
